A selection: hits, their analogues and other compounds. The true share with any hit is near 10%.
HEK cytotox = kills HEK 293 cells; HEK 293 viability, ATP luminescence (CellTiter-Glo), 48-72 h; Potency, µM (top dose mostly 115 µM), without a hit: at the highest dose activity change, negative = cytotoxicity, usual class: inhibitors; actives 6.6% (n = 94,000); AID 1345083; also: nearly all actives have a fitted effect of over 60% in size
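250 HEK 293 cells/well; compound by pintool; incubated 48 or 72 hr at 37 degree Celsius; CellTiter-Glo added, 10 min RT, luminescence imaged.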
GPT2 inhibitor = inhibitors of human GPT2 alanine aminotransferase; AID 1671188; actives 0.25% (n = 100,000); Q8TD30; Potency, µM (top dose mostly 57.7 µM), for the others: at the top dose activity change, negative = inhibition, most hits filed as inhibitors; Recombinant GPT2, coupled pyruvate oxidase/HRP Amplex Red fluorescence; also: nearly all actives have a fitted effect of over 60% in size
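Recombinant GPT2 (10ng/uL) with 250uM a-KG and 2mM L-alanine, 30 min at room temperature, in HEPES pH 7.5 buffer. Pyruvate detected by pyruvate oxidase/HRP/Amplex Red fluorescence after 30 min in the dark; AOA (50uM) as positive control.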
FLuc inh = Photinus pyralis luciferase inhibition; P08659; purified P. pyralis luciferase, luminescence, biochemical; Potency, µM (titrated, usually from 115 µM), actives largely listed as inhibitors; actives 2.5% (n = 76,000); AID 1347043; also: nearly all actives have a fitted effect of over 65% in size
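Biochemical qHTS: compound (6-point titration) added to 10uM D-luciferin plus 10uM ATP in Tris acetate pH 7.5 buffer with Mg, Tween-20 and BSA, then purified enzyme at 10nM; light output imaged.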
hNpr1 antagonist = human Npr1 receptor antagonism; actives 1.6% (n = 76,000); Potency, µM (series often up to 46.3 µM), inactives show top-dose activity change, negative = inhibition, usual class: inhibitors; AID 1347048; P16066; HEK293 hNpr1 GloSensor cGMP, ANP-stimulated luminescence; calls by dose curve; also: nearly all actives have a fitted effect of over 60% in size
Target sequence (P16066 whole entry, looked up): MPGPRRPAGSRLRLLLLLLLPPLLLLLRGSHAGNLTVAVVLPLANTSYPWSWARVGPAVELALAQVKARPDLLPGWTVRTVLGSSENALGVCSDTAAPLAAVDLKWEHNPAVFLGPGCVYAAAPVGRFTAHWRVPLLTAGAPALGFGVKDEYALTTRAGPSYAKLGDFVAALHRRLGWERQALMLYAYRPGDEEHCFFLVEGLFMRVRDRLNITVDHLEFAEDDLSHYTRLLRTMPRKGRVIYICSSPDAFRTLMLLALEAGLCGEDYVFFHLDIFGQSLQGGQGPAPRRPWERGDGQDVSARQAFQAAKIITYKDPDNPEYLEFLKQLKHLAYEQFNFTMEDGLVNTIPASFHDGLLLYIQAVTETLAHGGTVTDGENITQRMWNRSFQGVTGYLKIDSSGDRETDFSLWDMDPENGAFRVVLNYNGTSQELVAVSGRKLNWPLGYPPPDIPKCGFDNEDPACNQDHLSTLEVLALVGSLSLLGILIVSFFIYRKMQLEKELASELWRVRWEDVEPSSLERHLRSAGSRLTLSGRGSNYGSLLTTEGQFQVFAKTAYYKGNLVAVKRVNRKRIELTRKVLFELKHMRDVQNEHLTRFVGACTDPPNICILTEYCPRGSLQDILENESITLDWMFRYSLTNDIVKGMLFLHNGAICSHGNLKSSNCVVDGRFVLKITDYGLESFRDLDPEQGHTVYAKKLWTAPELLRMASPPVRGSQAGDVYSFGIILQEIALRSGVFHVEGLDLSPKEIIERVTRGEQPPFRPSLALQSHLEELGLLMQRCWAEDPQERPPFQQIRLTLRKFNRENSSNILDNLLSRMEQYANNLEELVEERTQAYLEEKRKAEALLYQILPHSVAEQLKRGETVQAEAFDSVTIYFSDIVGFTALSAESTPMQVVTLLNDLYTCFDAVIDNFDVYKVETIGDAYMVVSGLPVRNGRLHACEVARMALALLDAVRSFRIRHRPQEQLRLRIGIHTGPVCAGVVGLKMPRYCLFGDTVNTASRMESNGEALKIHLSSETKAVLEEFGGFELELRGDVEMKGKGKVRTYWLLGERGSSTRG
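HEK293 cells stably expressing human Npr1 and cGMP GloSensor pGS-40F, loaded 2 h with 2% GloSensor reagent, given compound 30 min at room temperature. Luminescence read before and 20 min after 0.1 nM hNppA.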
NIH3T3 tox = kills NIH 3T3 cells; NIH 3T3 viability, CellTiter-Glo ATP luminescence, 48-72 h; AID 1345082; Potency, µM (titrated, usually from 96.7 µM), for inactives: at the highest dose activity change, negative = cytotoxicity, usual class: inhibitors; actives 4.3% (n = 94,000); also: nearly all actives have a fitted effect of over 55% in size
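Luminescent ATP readout (CellTiter-Glo, 10 min RT) after 48 or 72 hr compound exposure of NIH 3T3 cells seeded at 400 cells/well in 1536-well format; quantitative HTS.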
An asterisk follows results filed as active; i = inactive; ? = inconclusive; / = no result given; [ ] = remark or other dose. Unless noted, calls follow the shape of the dose curve; as a rule, active = well fitted curve in the direction sought with a large enough effect; inconclusive = small, poorly fitted or top-dose-only effect, or another doubt; inactive = no such curve, though single readings can be large; an effect the other way counts as inactive or inconclusive. % is scaled to controls: 0 for no effect and ±100 for the full control effect; potency is read from the fitted curve at half-maximal effect.

SMILES | HEK cytotox | GPT2 inhibitor | FLuc inh | hNpr1 antagonist | NIH3T3 tox
COC(=O)N1CCCC(C(=O)N2CCC(c3nc4ncccc4[nH]3)C2)C1 (centres undefined) | 1% | ? | / | / | -6%
CN(Cc1ccc(-c2ccccc2)cc1)Cc1ccnn1C | 25µM* | i | ? | 20µM* | ?
O=C(Nc1cccc(F)c1)[C@@H]1C[C@@H](c2ccc(F)cc2)N([S+](=O)([O-])c2cccnc2)C1 | ? | -2% | i | -15% | ?
Cc1nn2c(c1-c1ccccc1N1CCCC1)N(C(=O)c1ccc(F)cc1)CCC2 | 71µM* | 3%[88.5 µM] | i | -16%[70.6 µM] | ?
COC(=O)[C@@H]1Cc2c([nH]c3ccccc23)[C@H]2C[C@H](NCc3cccs3)C[C@@H](c3ccccc3)N21 | ? | -15% | i | -23% | 25µM*
CN(C)Cc1ccc(-c2cc3c(ccn3Cc3cccnc3)c(C3=CCOCC3)n2)cc1 | 56µM* | 1%[88.5 µM] | i | -9%[70.6 µM] | 25µM*
C[S+](=O)([O-])CCn1ncc2cc(OCC3CCN(Cc4cccs4)CC3)ccc21 | ? | 3%[88.5 µM] | 63µM* | -1%[70.6 µM] | ?
C=CCN(C)C(=O)[C@@H]1Cc2cn(Cc3cc(C)on3)c3cccc(c23)[C@H](CC(C)C)N1 | 71µM* | ? | i | 2%[70.6 µM] | 71µM*
Fc1ccc(CNc2cc3c(cn2)NCCN(Cc2ccccc2)C3)cc1 | ? | ? | i | -10%[70.6 µM] | ?
COc1ccc(Nc2ccnc(N3CCC(C(=O)NC4CC4)CC3)n2)cc1 | ? | i | / | / | ?
CN(C)c1ccc(-c2nnc([C@H]3CCN(Cc4ccccc4)C3)o2)cc1 | ? | i | 63µM* | -7%[70.6 µM] | ?
O=C(NC1CCC(O)CC1)c1ccc(-c2ncc3cnc(-c4cccc(F)c4)cn23)cc1 (centres undefined) | 71µM* | i | i | -3%[70.6 µM] | -26%[138 µM]
CC1=NS(=O)(=O)N(C)C=C1C(=O)OCc1nc(-c2ccc3c(c2)OCO3)no1 | -10% | i | ? | 11µM* | -6%
Cc1cnc(-c2ccccc2)n1C1CCN(C(=O)Cc2cccc(F)c2)CC1 | ? | 5% | / | / | -29%
COc1ccc(C(=O)N[C@H]2CC[C@]3(C)CCC([C@H](C)C(=O)NCc4ccccc4)[C@H](O)[C@H]3[C@@H]2C)cc1 (some centres undefined) | ? | -3% | i | 5% | ?
O=C(NC1CCCN(CCn2nc3n(c2=O)CCCC3)C1)c1ccncc1 (centres undefined) | -8% | / | / | / | -20%
Cc1noc(C)c1-c1cc2cc(CN(C)C)oc2c(Nc2ccn(C)n2)n1 | ? | -1%[88.5 µM] | i | 1%[70.6 µM] | ?
CN(CC(=O)N1CCCn2nc(-c3cccc(C(F)(F)F)c3)cc2C1)S(=O)(=O)c1ccc2c(c1)oc(=O)n2C | 32µM* | 5% | / | / | ?
Cc1ccc(CNC(=O)C2(c3ccc(NC(=O)C4CC4)cc3)CCCCC2)o1 | 45µM* | 2% | i | -10% | ?
COC(=O)c1cn([C@H]2CO[C@H]3[C@@H]2OC[C@H]3OC(=O)Nc2ccc(C(C)(C)C)cc2)nn1 | -9%[172 µM] | 0%[88.5 µM] | i | 2%[70.6 µM] | -1%[174 µM]
COc1ccccc1C(CC(=O)NCCc1ccccc1)c1c[nH]c2ccccc12 (centres undefined) | ? | i | ? | -5% | 40µM*
Cc1onc(-c2cnn(C)c2NCc2ccc(C#N)cc2)c1C(=O)N(C)c1ccccc1 | ? | -18%[88.5 µM] | i | -3%[70.6 µM] | 45µM*
CC(C)c1nc2c(c(-c3ccc(O)cc3)n1)CN(Cc1cccc(F)c1)CC2 | ? | i | i | 6% | ?
CN1CCN(c2ccc3ncc(Nc4ccccc4-c4ccccc4)n3n2)CC1 | 40µM* | ? | i | ? | 25µM*
COc1ccc(N2CCOC3CCN(CCCc4ccccc4)CC3C2=O)cc1 (centres undefined) | ? | i | i | 3%[70.6 µM] | ?
SMILES | HEK cytotox | GPT2 inhibitor | FLuc inh | hNpr1 antagonist | NIH3T3 tox
Cc1noc(-c2ccc(C(C)(C)C)cc2)c1C(=O)NCc1cc(F)cc(F)c1 | ? | 5% | i | 2% | -23%
COc1ccc(C(=O)N2CCC(C(=O)N3CCC(c4ccccc4)CC3)CC2)cc1 | -28% | -6% | / | / | -34%
COC(=O)C1=C(C)N=C2SC=C(CC(=O)NCCc3ccccc3)N2C1c1cccc(OC)c1 (centres undefined) | 45µM* | -14% | i | -16% | ?
CC(C)CC1NC(=O)C(C(C)c2ccccc2)NC(=O)C(C(C)C)NC(=O)C(C)NC(=O)CCCNC(=O)C(Cc2c[nH]c3ccccc23)NC(=O)C(C)NC1=O (centres undefined) | / | i | / | / | /
CC1=C[C@@H](CN(C)CCc2ccccn2)[C@H](C(C)C)C[C@H]1Cc1nnc(-c2ccccc2)o1 | ? | 2% | i | -19% | ?
C[S+](=O)([O-])N1CCc2nc(C3CC3)nc(-c3ccc(Cl)cc3)c2C1 | ? | 4% | / | / | 32µM*
COc1cccc(C(=O)N2CCCN(c3cc(-c4ccc(Cl)cc4)[nH]n3)CC2)c1 | ? | i | i | ? | ?
C[C@H]1[C@@H]2[C@@H](O)C([C@H](C)C(=O)N3CCCC3)CC[C@@]2(C)CC[C@@H]1NC(=O)COc1ccccc1 (some centres undefined) | -4% | 1% | i | 8% | ?
CC(C)c1nc2c(c(-c3ccc(O)cc3)n1)CCN(Cc1ccc(F)cc1)CC2 | ? | 0% | i | 3% | ?
O=C(NC1CCCC1)C1CCN(Cc2ccccc2-c2cccnc2)CC1 | ? | i | / | / | ?
Cc1ccc(-c2cccc(CN3CCCC(NC(=O)Cc4cccc(Cl)c4)C3)c2)cc1Cl (centres undefined) | i | i | / | / | -14%
CCS[C@H]1CCN2C(=O)c3cc(-c4ccccc4F)ccc3NC(=O)[C@H]12 | 89µM* | 0%[88.5 µM] | i | 3%[70.6 µM] | ?
COc1ccc(CN(C)Cc2ccoc2)cc1OCC(O)CN1CCCCC1 (centres undefined) | ? | i[11.5 µM] | i | 8% | ?
N#Cc1cccc(C(=O)N2CCC3(CC2)NC(=O)N(Cc2ccc(Cl)cc2)C3=O)c1 | ? | i | i | ? | ?
Cc1cc(-c2cc3c(nc2-c2ccccc2)nc(C(=O)NC2CCN(C)CC2)n3C)ccn1 | ? | -5%[88.5 µM] | i | 6%[70.6 µM] | 25µM*
COCCCNC(=O)CNC(=O)c1cccc(-c2ccc(SC)cc2)c1 | ? | i | / | / | ?
O=C(c1ccccn1)N1CCCC(CN2CCCC2)CC1 (centres undefined) | i | 1% | i | -1% | i
CN1Cc2c(cc(N3CCOCC3)nc2-c2cnn(C)c2)C1=O | ? | -11%[88.5 µM] | i | 8%[70.6 µM] | 25µM*
COCCN1C(=O)c2ccccc2C(C(=O)Nc2nc3ccccc3[nH]2)C12CCCCC2 (centres undefined) | 79µM* | -5% | i | -15% | ?
Cc1cccc(-c2nc3ccc(C(=O)NCCN4CCOCC4)cc3o2)n1 | -18%[172 µM] | 1%[88.5 µM] | / | / | ?
O=C(c1cc(F)ccc1F)N1CCCC(Cc2nncn2CC2CC2)C1 (centres undefined) | -11% | -7% | i | -7% | -15%
CC(C)c1noc([C@@H]2C[C@@H](O)CN2Cc2cc3ccccc3o2)n1 | -25%[172 µM] | -10%[88.5 µM] | i | -1%[70.6 µM] | -4%[174 µM]

Bioassay records as filed in PubChem.
